Laboratory results published in PubChem BioAssay (NCI).
This is part of a sample that, as a whole, favours compounds with a hit. Of some 79,000 tested, about 15% had one in any assay. Values without a mark were called inactive. Active and inactive are the calls of the source. No stated cut-off is given here; in the data, active means growth inhibition above about 70%; inactive means the rest.

What was measured:
[1] = NCI Yeast Anticancer Drug Screen. Data for the rad50 strain (AID 155);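 further: 0% = growth of vehicle-only cultures of the same strain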; settings: S. cerevisiae rad50 strain growth inhibition, active compounds read high
Outline: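 Yeast carrying a defined DNA repair defect were exposed to test compounds, and growth was compared with vehicle-treated controls to give percent inhibition.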

[2] = NCI Yeast Anticancer Drug Screen. Data for the mec2-1 strain (AID 157); settings: S. cerevisiae mec2-1 strain, active compounds read high
Outline: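 Vehicle-treated cultures served as reference for growth inhibition of compound-exposed mec2-1 yeast.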

[3] = NCI Yeast Anticancer Drug Screen. Data for the sgs1 mgt1 strain (AID 161);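 further: 0% = growth of cultures given vehicle only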; settings: S. cerevisiae sgs1 mgt1 strain, active compounds read high
Outline: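 Read-out: growth inhibition vs vehicle controls. Cells: mutant yeast strain deficient in DNA damage repair.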

[4] = NCI Yeast Anticancer Drug Screen. Data for the cln2 rad14 strain (AID 165);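 further: 0% = growth equal to vehicle treated cultures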; settings: S. cerevisiae cln2 rad14 strain, active compounds read high
Outline: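 Each compound was tested on cln2 rad14 yeast. Inhibition of growth was calculated against vehicle-exposed controls.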

[5] = NCI Yeast Anticancer Drug Screen. Data for the bub3 strain (AID 167); settings: S. cerevisiae bub3 mutant strain, active compounds read high
Outline: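 Compounds were applied to a genetically altered yeast strain carrying a cell-cycle control defect. Growth inhibition was scored against vehicle-treated controls.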

[6] = NCI Yeast Anticancer Drug Screen. Data for the mlh1 rad18 strain (AID 175); settings: S. cerevisiae mlh1 rad18 strain growth inhibition, active compounds read high
Outline: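 Vehicle-treated cultures served as the reference for growth inhibition in a yeast strain carrying DNA damage repair alterations exposed to each compound.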

[7] = at 5.0 µM (retest, dose inferred, filed as 0.5)
[8] = at 50.0 µM (retest, dose inferred, filed as 5.0)

SMILES | growth inhibition [1, 7] | growth inhibition [1, 8] | growth inhibition ([1]; at 50.0 µM) | growth inhibition [2, 7] [%] | growth inhibition [2, 8] | growth inhibition ([2]; at 50.0 µM) | growth inhibition [3, 7] | growth inhibition [3, 8] | growth inhibition ([3]; at 50.0 µM) | growth inhibition [4, 7] | growth inhibition [4, 8] | growth inhibition ([4]; at 50.0 µM) | growth inhibition [5, 7] | growth inhibition [5, 8] | growth inhibition ([5]; at 50.0 µM) | growth inhibition [6, 7] | growth inhibition [6, 8] | growth inhibition ([6]; at 50.0 µM)
C=C1CC2(CCOc3ccccc32)OC1=O (stereo not given) | 6% | 70% (active) | 80.5% (active) | 17 | 91% (active) | 89.1% (active) | 12% | 92% (active) | 95% (active) | 5% | 60% | 18.6% | 4% | 86% (active) | 88.3% (active) | 17% | 89% (active) | 91% (active)
Cc1ccccc1N=Nc1c(C)nn(C(N)=S)c1-c1ccccc1 | 6% | 85% (active) | 95.2% (active) | -15 | 96% (active) | 57.1% | -5% | 96% (active) | 94.8% (active) | -6% | 87% (active) | -4.5% | -3% | 97% (active) | 34.5% | 12% | 97% (active) | 96.3% (active)
O=C1OC(OC/C(Br)=C(/Br)COC2OC(=O)C(Cl)=C2Cl)C(Cl)=C1Cl (stereo not given) | 93% (active) | 99% (active) | 99.2% (active) | 64 | 99% (active) | 99.4% (active) | 97% (active) | 100% (active) | 98.9% (active) | 71% (active) | 98% (active) | 97.3% (active) | 84% (active) | 99% (active) | 98.8% (active) | 97% (active) | 99% (active) | 98.7% (active)
C=Cc1cc(N=Nc2ccc([N+](=O)[O-])cc2)ccc1N(C)C | 6% | 12% | 48% | -1 | -2% | 4.2% | 3% | 25% | 4.6% | -2% | -15% | -25.9% | 2% | 6% | 2.55% | -9% | -12% | 47.7%
CC1CCC(SC2CC(=O)CCC2=O)CC1 (stereo not given) | 19% | 98% (active) | 99% (active) | 19 | 99% (active) | 99.2% (active) | 21% | 99% (active) | 92% (active) | 6% | 99% (active) | 98.2% (active) | 24% | 98% (active) | 98.7% (active) | -1% | 98% (active) | 98.6% (active)
CC(=O)Oc1ccccc1N(C(C)=O)S(=O)(=O)c1ccc(C)cc1 | 16% | 98% (active) | 95.7% (active) | 12 | 99% (active) | 97.5% (active) | 11% | 99% (active) | 96.2% (active) | 1% | 99% (active) | 98.5% (active) | -2% | 99% (active) | 99.2% (active) | 34% | 99% (active) | 98.8% (active)
COc1nc2nc(Cl)cc(C)c2c2ccccc12 (tested in a mixture with another compound) | 33% | 94% (active) | 98.1% (active) | 11 | 91% (active) | 65.2% | 8% | 76% (active) | 52.1% | 3% | 86% (active) | 71.8% (active) | 5% | 94% (active) | 78.5% (active) | 17% | 93% (active) | 54.2%
O[C@H]1c2cccn2-c2ccccc2S[C@H]1c1ccccc1 | 12% | 99% (active) | 98.8% (active) | -6 | 99% (active) | 98.8% (active) | 3% | 97% (active) | 98.8% (active) | 6% | 99% (active) | 98.8% (active) | 10% | 98% (active) | 98.5% (active) | -4% | 99% (active) | 99% (active)
Clc1ccc(N2CCN(CCCN3CCN(c4ccc(Cl)cc4)CC3)CC2)cc1 | -2% | 29% | 67.9% | -6 | 35% | 18.5% | -14% | 74% (active) | 81.2% (active) | -3% | 30% | 6.25% | -3% | 24% | 24.9% | 4% | 42% | 31.8%
CN(C)CCCNc1c2ccccc2nc2ccc([N+](=O)[O-])cc12 | 16% | 80% (active) | 68.3% | 13 | 70% (active) | 25.6% | 21% | 80% (active) | 20.7% | 19% | 54% | 52.5% | 11% | 59% | 39.5% | 31% | 84% (active) | 29.2%
